About 79,000 compounds went through this panel and 15% of them were active in at least one assay; those are over-represented in the sample as a whole. Unmarked numbers belong to inactive results. The source made the active and inactive calls. No stated cut-off is given here; in the data, active means growth inhibition above about 70%; inactive means the rest.
How the values were obtained:
[1] = NCI Yeast Anticancer Drug Screen. Data for the rad50 strain (AID 155);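 further: 0% = growth of vehicle-only cultures of the same strain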; conditions: S. cerevisiae rad50 strain growth inhibition, stronger effect = higher value
Summary of the method: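 Cells are treated with compound, grown, and their growth is then scored against vehicle-only cultures of the same repair-deficient yeast strain.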

[2] = NCI Yeast Anticancer Drug Screen. Data for the mec2-1 strain (AID 157); conditions: S. cerevisiae mec2-1 strain, stronger effect = higher value
Summary of the method: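 Growth inhibition is read against vehicle-treated controls after compound exposure of the mec2-1 yeast strain, which is defective in DNA damage repair or cell cycle control.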

[3] = NCI Yeast Anticancer Drug Screen. Data for the sgs1 mgt1 strain (AID 161);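 further: 0% = growth of cultures given vehicle only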; conditions: S. cerevisiae sgs1 mgt1 strain, stronger effect = higher value
Summary of the method: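 This yeast growth screen uses a strain with defined DNA-repair lesions; compound-treated growth is compared with vehicle-treated growth.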

[4] = NCI Yeast Anticancer Drug Screen. Data for the cln2 rad14 strain (AID 165);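 further: 0% = growth equal to vehicle treated cultures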; conditions: S. cerevisiae cln2 rad14 strain, stronger effect = higher value
Summary of the method: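 Growth inhibition, relative to vehicle-treated controls, is the read-out. The test organism is a yeast strain with defined genetic alterations, cln2 rad14.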

[5] = NCI Yeast Anticancer Drug Screen. Data for the bub3 strain (AID 167); conditions: S. cerevisiae bub3 mutant strain, stronger effect = higher value
Summary of the method: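 Part of a panel of yeast mutants defective in DNA damage repair or cell cycle regulation. Each strain is grown with compound, and inhibition is calculated relative to solvent-treated cultures.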

[6] = NCI Yeast Anticancer Drug Screen. Data for the mlh1 rad18 strain (AID 175); conditions: S. cerevisiae mlh1 rad18 strain growth inhibition, stronger effect = higher value
Summary of the method: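 Cells of a genetically altered yeast strain, deficient in DNA damage repair, were treated with compound. Their growth was then compared with that of vehicle-treated cultures to give inhibition.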

[7] = at 5.0 µM (retest, dose inferred, filed as 0.5)
[8] = at 50.0 µM (retest, dose inferred, filed as 5.0)

Compound | growth inhibition [1, 7] | growth inhibition [1, 8] | growth inhibition ([1]; at 50.0 µM) | growth inhibition [2, 7] | growth inhibition [2, 8] | growth inhibition ([2]; at 50.0 µM) | growth inhibition [3, 7] | growth inhibition [3, 8] | growth inhibition ([3]; at 50.0 µM) | growth inhibition [4, 7] | growth inhibition [4, 8] | growth inhibition ([4]; at 50.0 µM) | growth inhibition [5, 7] | growth inhibition [5, 8] | growth inhibition ([5]; at 50.0 µM) | growth inhibition [6, 7] | growth inhibition [6, 8] | growth inhibition ([6]; at 50.0 µM)
CCCCCCN(CCCCCC)CCCCCC | 3% | -4% | 28.6% | -2% | -7% | 10.8% | 0% | -2% | 9.75% | -37% | -6% | 3.55% | 10% | 12% | 7.8% | -3% | 3% | 35.8%
CC(C)c1cccc(O)c1O | 7% | 1% | 87.2% (active) | -7% | 14% | 89.4% (active) | 9% | 13% | 82.3% (active) | 23% | 38% | 86.3% (active) | -1% | 45% | 89.5% (active) | -1% | 4% | 86.9% (active)
Cc1ccc(NC(Nc2ccc(C)cc2C)=C(/C=C(\Cl)[N+](=O)[O-])[N+](=O)[O-])c(C)c1 | 99% (active) | 97% (active) | 96.6% (active) | 99% (active) | 97% (active) | 96.1% (active) | 99% (active) | 97% (active) | 95.5% (active) | 98% (active) | 93% (active) | 93.2% (active) | 99% (active) | 97% (active) | 96% (active) | 99% (active) | 96% (active) | 96.3% (active)
[N-]=[N+]=Nc1c(-c2ccccc2)c(Cl)nc2ccccc12 | 11% | 99% (active) | 76% (active) | -7% | 98% (active) | 76.1% (active) | -4% | 98% (active) | 85.2% (active) | 20% | 98% (active) | 82.9% (active) | -33% | 97% (active) | 87.4% (active) | 2% | 98% (active) | 87.2% (active)
CC(CCl)OC(=O)Nc1cccc(C(F)(F)F)c1 (stereo not given) | 55% | 82% (active) | 73.1% (active) | 40% | 50% | 31.5% | 42% | 70% (active) | 83% (active) | 41% | 51% | 62% | 37% | 77% (active) | 74.8% (active) | 55% | 87% (active) | 73% (active)
Nc1cccc2c1[nH]c(=O)c1ccccc12 | 7% | 70% (active) | 78.8% (active) | 5% | 31% | 64% | 2% | 33% | 51.9% | -4% | 40% | 77.9% (active) | -3% | 98% (active) | 75.8% (active) | 9% | 97% (active) | 91.2% (active)
N=C(N)c1ccc(/C=C/c2ccc(C(=N)N)cc2)cc1 | 69% | 80% (active) | 85.8% (active) | 59% | 91% (active) | 81% (active) | 57% | 87% (active) | 74% (active) | 75% (active) | 84% (active) | 67.6% | 82% (active) | 94% (active) | 87.5% (active) | 90% (active) | 95% (active) | 90.2% (active)
COc1cc2c(c(OC)c1OC)-c1ccc(SC)c(=O)cc1[C@@H](NC(=O)Oc1ccccc1)CC2 | 73% (active) | 31% | 54% | 24% | 29% | -0.55% | -9% | 9% | -2.45% | -12% | 13% | 1.65% | -8% | 8% | 0.9% | 20% | 43% | 12.6%
CCOC(=O)C(Br)c1nc2ccccc2[nH]c1=O (stereo not given) | 2% | 73% (active) | 68.3% | -10% | 81% (active) | 74.2% (active) | 2% | 96% (active) | 49.1% | 2% | 49% | 28.7% | -7% | 86% (active) | 81.6% (active) | -5% | 98% (active) | 92.2% (active)
CC(c1ccccc1)[P+](c1ccccc1)(c1ccccc1)c1ccccc1 (stereo not given) | 5% | 97% (active) | 97.8% (active) | 13% | 97% (active) | 97.5% (active) | 11% | 98% (active) | 97.7% (active) | -4% | 95% (active) | 96.8% (active) | 6% | 99% (active) | 96.1% (active) | 16% | 97% (active) | 98% (active)
Clc1cc[c]([Sn]([O][Sn]([c]2ccc(Cl)cc2)([c]2ccc(Cl)cc2)[c]2ccc(Cl)cc2)([c]2ccc(Cl)cc2)[c]2ccc(Cl)cc2)cc1 | 98% (active) | 95% (active) | 97.5% (active) | 99% (active) | 98% (active) | 99.3% (active) | 99% (active) | 98% (active) | 96.6% (active) | 99% (active) | 96% (active) | 79.5% (active) | 98% (active) | 97% (active) | 88.8% (active) | 99% (active) | 97% (active) | 98.3% (active)
O=C1C2=C(CCCC2)C(=O)c2ccccc21 | 6% | 76% (active) | 25.4% | 8% | 79% (active) | 13.7% | 11% | 71% (active) | 28% | 3% | 15% | -30.5% | 35% | 79% (active) | 60.4% | 7% | 43% | 68.5%
CC(=O)N(C1=C(Cl)C(=O)c2ccccc2C1=O)c1ccc(F)cc1 | 28% | 99% (active) | 98.8% (active) | 39% | 98% (active) | 99.3% (active) | 35% | 99% (active) | 99.4% (active) | 13% | 98% (active) | 94.4% (active) | 57% | 99% (active) | 97.4% (active) | 39% | 99% (active) | 99.4% (active)
O=C(O)c1ccccc1-c1c2ccc(=O)c(Br)c-2oc2c(Br)c(O)ccc12 | 13% | 93% (active) | 87.5% (active) | 42% | 99% (active) | 98% (active) | 33% | 98% (active) | 99.5% (active) | 14% | 96% (active) | 97.5% (active) | -1% | 96% (active) | 96.4% (active) | 49% | 97% (active) | 97.8% (active)
O=C(/C=C/c1cccnc1)c1cc(Cl)ccc1O | 3% | 61% | 86.9% (active) | 3% | 40% | 23.9% | -3% | 22% | 56.9% | 1% | 24% | 26.6% | 1% | 71% (active) | 5.2% | 5% | 48% | 42.5%
O=C1c2ccccc2C(=O)c2sc(Nc3ccccc3C(F)(F)F)nc21 | 99% (active) | 96% (active) | 90.3% (active) | 100% (active) | 97% (active) | 92.1% (active) | 99% (active) | 96% (active) | 92.7% (active) | 94% (active) | 97% (active) | 90.5% (active) | 99% (active) | 97% (active) | 92.2% (active) | 99% (active) | 96% (active) | 88.5% (active)
N#CCCN(CCC#N)Cc1cc(-c2ccccc2)ccc1O | 5% | 55% | 87.5% (active) | 1% | 19% | 55% | -2% | 59% | 59.5% | -8% | -8% | -14.9% | 1% | 44% | 85.2% (active) | -9% | 28% | 82.2% (active)
CC(C)N=Cc1cc(Br)cc(Br)c1O.CC(C)N=Cc1cc(Br)cc(Br)c1O.[Co] | 93% (active) | 99% (active) | 92% (active) | 54% | 99% (active) | 90.6% (active) | 87% (active) | 99% (active) | 98% (active) | 88% (active) | 99% (active) | 65% | 98% (active) | 99% (active) | 86.3% (active) | 98% (active) | 99% (active) | 88.7% (active)
C1CNC(CCNCCSCCNCCC2=NCCN2)=N1 | 10% | 90% (active) | 95.1% (active) | 1% | 75% (active) | 84.2% (active) | 5% | 87% (active) | 91.9% (active) | 5% | 72% (active) | 83.2% (active) | -2% | 89% (active) | 93.5% (active) | 1% | 91% (active) | 94.3% (active)
CC(=O)Oc1cc(Cl)ccc1Cc1ccc(Cl)cc1OC(C)=O | 0% | 87% (active) | 94.5% (active) | 1% | 78% (active) | 91.4% (active) | 0% | 76% (active) | 85.1% (active) | 2% | 89% (active) | 90.7% (active) | 2% | 83% (active) | 94.8% (active) | 1% | 90% (active) | 94.7% (active)
